# Measured values as given in PubChem BioAssay AID2284363 (EPA ToxCast).
# Calls of active or inactive are those of the source. Rule for the calls: active = hit-call score of the fitted dose curve at least 0.9, where 1 is the maximum; inactive = score below 0.9.
# Biological target: Nuclear factor erythroid 2-related factor 2 (Homo sapiens) (UniProt Q16236)
# Assay: ERF_US_NR_hNFE2L2: Eurofins (ERF) Cell Based Nuclear Translocation LeadHunter Assay for human Transcription Factor Keap1-Nrf2 Agonism
# Description: ERF_US_NR_hNFE2L2 is a cell-based, single-readout assay that uses extracted gene-proteins in a cell-line assay. Measurements were taken 6 hours after chemical dosing in a 384-well plate. See Keap1-Nrf2 Human Transcription Factor Cell Based Agonist Nuclear Translocation Assay, DiscoverX.ERF_US_NR_hNFE2L2 is an assay component calculated from the ERF_US_NR_hNFE2L2 assay. It is designed to measure protein fragment complementation using a type of binding reporter as detected by chemiluminescence with fluorimetry technology.Data from the assay component ERF_US_NR_hNFE2L2 was analyzed at the assay endpoint, ERF_US_NR_hNFE2L2, in the positive analysis fitting direction relative to DMSO as the negative control and baseline of activity. Using a type of binding reporter, gain-of-signal activity can be used to understand changes in binding as they relate to gene NFE2L2. To generalize the intended target to other relatable targets, this assay endpoint is annotated to the dna binding intended target family, where the subfamily is basic leucine zipper.
# Cells were seeded in a total volume of 20 uL into white walled, 384-well microplates and incubated at 37C overnight prior to testing.For agonist determination, cells were incubated with sample to induce response. […] The results are expressed as a percent efficacy relative to the maximum response of the control ligand.
# Chain of Nuclear factor erythroid 2-related factor 2 (Homo sapiens) (Q16236 whole entry, looked up): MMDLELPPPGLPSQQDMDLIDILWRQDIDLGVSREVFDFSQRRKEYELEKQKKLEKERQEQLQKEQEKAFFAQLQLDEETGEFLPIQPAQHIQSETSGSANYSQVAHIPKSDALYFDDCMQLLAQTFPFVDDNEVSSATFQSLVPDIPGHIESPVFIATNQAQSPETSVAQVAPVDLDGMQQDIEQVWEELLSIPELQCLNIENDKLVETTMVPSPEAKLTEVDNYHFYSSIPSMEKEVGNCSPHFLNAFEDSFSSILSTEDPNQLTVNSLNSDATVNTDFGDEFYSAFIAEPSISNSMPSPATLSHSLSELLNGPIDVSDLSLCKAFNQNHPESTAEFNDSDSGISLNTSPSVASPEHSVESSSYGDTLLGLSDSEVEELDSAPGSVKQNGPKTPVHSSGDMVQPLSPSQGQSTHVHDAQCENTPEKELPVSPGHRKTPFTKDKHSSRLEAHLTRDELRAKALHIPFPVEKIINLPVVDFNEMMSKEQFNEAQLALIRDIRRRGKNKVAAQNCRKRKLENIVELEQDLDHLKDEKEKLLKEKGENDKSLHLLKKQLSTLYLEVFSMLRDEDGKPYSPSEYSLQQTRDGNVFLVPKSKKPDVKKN
Compound,outcome,AC50
CCNS(=O)(=O)C(F)(F)C(F)(F)C(F)(F)C(F)(F)C(F)(F)C(F)(F)C(F)(F)C(F)(F)F,inactive,
CC(C)(C)c1cc(O)ccc1O,,12.2 µM (active)
